From PubChem
POLB inh: DNA polymerase beta (human) inhibition; hit rate 1.3% among 340,000; Potency, µM (highest dose often 114 µM), hits mostly inhibitors; Pol beta primer extension/strand displacement, fluorescence kinetic
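10 nM enzyme + cpd, 15 min RT; start with substrate 50 nM final; read 0 min and after 10 min RT. Corrected, normalized data; 4-parameter Hill curve fit.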
POLH inh: blocks human DNA polymerase eta activity | Potency, µM (highest dose often 114 µM), usual class: inhibitors | hit rate 1.2% among 390,000 | AID 588591 | recombinant Pol eta, fluorescent DNA replication assay
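Pol eta at 10 nM preincubated with compounds 15 min at room temperature; reaction started with fluorescent substrate (50 nM final) and read kinetically at 0 and 10 min.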
WRN inhibitor: blocks human WRN helicase. Potency, µM (highest dose often 114 µM), actives largely listed as inhibitors. AID 651768. Q14191. WRN helicase unwinding, fluorescent forked duplex, kinetic. hit rate 0.46% among 360,000; also: nearly all actives have a fitted effect of over 55% in size
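Screening of the MLSMR collection measured strand separation of a quenched forked DNA duplex (100 nM) by 20 nM WRN with 2 mM ATP, all final. Compounds were preincubated with enzyme 15 min at room temperature.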
Pol kappa inh: blocks human DNA polymerase kappa activity. Q9UBT6. hit rate 0.53% among 400,000. Potency, µM (highest dose often 107 µM), usual class: inhibitors. purified Pol kappa, fluorescent DNA synthesis assay, 10 min
Target sequence (Q9UBT6 whole entry, looked up): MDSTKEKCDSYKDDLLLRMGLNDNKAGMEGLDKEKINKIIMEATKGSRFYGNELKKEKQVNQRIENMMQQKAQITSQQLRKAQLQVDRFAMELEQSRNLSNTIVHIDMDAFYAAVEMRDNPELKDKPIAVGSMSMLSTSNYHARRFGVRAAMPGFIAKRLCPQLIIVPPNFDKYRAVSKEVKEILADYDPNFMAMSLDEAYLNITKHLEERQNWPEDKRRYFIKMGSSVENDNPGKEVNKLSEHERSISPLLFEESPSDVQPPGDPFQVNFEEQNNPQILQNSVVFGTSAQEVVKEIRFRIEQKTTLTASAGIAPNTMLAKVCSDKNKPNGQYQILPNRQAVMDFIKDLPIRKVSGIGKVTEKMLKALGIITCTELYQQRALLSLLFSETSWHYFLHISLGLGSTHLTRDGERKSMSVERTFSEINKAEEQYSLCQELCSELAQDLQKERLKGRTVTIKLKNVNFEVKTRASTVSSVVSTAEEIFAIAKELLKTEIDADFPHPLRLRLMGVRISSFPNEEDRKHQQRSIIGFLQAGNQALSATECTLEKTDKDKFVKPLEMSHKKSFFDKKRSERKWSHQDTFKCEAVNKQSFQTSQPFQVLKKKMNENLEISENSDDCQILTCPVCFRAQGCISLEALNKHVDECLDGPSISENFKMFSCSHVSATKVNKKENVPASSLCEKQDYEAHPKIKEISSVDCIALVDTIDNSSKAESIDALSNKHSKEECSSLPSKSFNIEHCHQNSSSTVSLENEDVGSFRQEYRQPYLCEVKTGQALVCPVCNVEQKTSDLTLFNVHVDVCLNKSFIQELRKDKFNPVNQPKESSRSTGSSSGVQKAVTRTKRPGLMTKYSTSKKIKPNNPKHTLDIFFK
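10 nM Pol kappa preincubated 15 min at room temperature with compounds, then reaction started with substrate at 50 nM final. Fluorescence read kinetically at 0 and 10 min; buffer-only wells served as negative control.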
POLI inh: inhibitors of human DNA polymerase iota | AID 588590 | Pol iota fluorescent replication assay, 10 min | hit rate 1% among 390,000 | Potency, µM (doses to about 115 µM), hits mostly inhibitors
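Fluorescent replication assay read twice, at 0 min and 10 min after adding 50 nM (final) substrate. Enzyme (10 nM) and compounds were first incubated 15 min at room temperature; enzyme-free buffer wells were negative controls.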
FEN1 inhibitor: inhibitors of human flap endonuclease 1; P39748; hit rate 0.35% among 390,000; Recombinant FEN1 flap cleavage, fluorescence, 15 min; AID 588795; Potency, µM (highest dose often 114 µM), hits mostly inhibitors; also: nearly all actives have a fitted effect of over 65% in size
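Read-out was taken twice, immediately and after 15 min, following addition of 50 nM substrate to 10 nM FEN1 that had sat with test compound for 15 min at room temperature. Curves came from a four-parameter Hill model.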
Numbers stand for hits; n = inactive; u = inconclusive; x = not tested or not shown; [ ] = remark or other dose. Shown are actives, neighbours in structure and some others; about 2.4% of the full set was active somewhere. Calls follow the shape of the dose curve; as a rule, active = well fitted curve in the direction sought with a large enough effect; inconclusive = small, poorly fitted or top-dose-only effect, or another doubt; inactive = no such curve, though single readings can be large; an effect the other way counts as inactive or inconclusive.

SMILES	POLB inh	POLH inh	WRN inhibitor	Pol kappa inh	POLI inh	FEN1 inhibitor
COCCCNC(=S)Nc1cccc2ncccc12	n	n	n	n	5.6µM	n
CN(C)C1CCc2[nH]c3ccc(NC(=O)c4ccc(F)cc4)cc3c2C1 (configuration not stated)	x	x	x	n	x	x
Cc1ccccc1NC(=O)Cn1nnc(C(=O)NCc2ccco2)c1N	n	n	n	n	n	n
O=C(Nc1ccc(S(=O)(=O)Nc2nccs2)cc1)c1ccc(F)cc1	n	n	n	n	n	n
COc1cc(/C=N/NC(=O)Cc2ccc(Br)cc2)cc(OC)c1O	22µM	n	n	n	n	n
Cc1ccc(-c2nc(-c3cc4cccc(OCc5ccc(F)cc5)c4oc3=O)no2)cc1	u	n	x	n	n	n
NS(=O)(=O)c1ccc(CCNC(=O)COC(=O)Cc2ccc([N+](=O)[O-])cc2)cc1	x	n	n	n	n	n
NC(=O)NC(=O)CC1S/C(=N/N=C2\CSC(=O)N2)NC1=O (configuration not stated)	n	n	n	n	u	n
COc1ccc(NC(=O)C2=C(C)Nc3ncnn3C2c2ccc[nH]2)cc1 (configuration not stated)	79.4µM	u	x	n	u	n
Cc1ccc2c(c1)c(C)cc(=O)n2CCC(=O)O	13µM	n	n	n	n	n
CCc1ccc(NC(=O)CSc2nc(NS(=O)(=O)c3ccccc3)cc(=O)[nH]2)cc1	20µM	n	n	n	n	n
N=c1oc2c3c4c(cc2cc1C(=O)Nc1ccccc1)CCCN4CCC3	n	n	56.2µM	n	n	n
C/C=C(/C)C(=O)O[C@H]1C[C@@]2(C)O[C@H]2[C@@H](OC(C)=O)C2(C)CC[C@@](O)(C(C)C)C12 (some centres not stated)	x	x	x	n	x	x
O=C(OC(C(=O)O)C(OC(=O)c1ccccc1)C(=O)NCc1ccccc1)c1ccccc1 (configuration not stated)	n	n	n	n	89µM	n
CCCCOc1ccc(C(=O)N/N=C/c2ccc(OCCN3CCCCC3)c(OC)c2)cc1	16µM	u	n[11.6 µM]	u	u	n
Cc1ccc(C(=O)N/N=C2\CCc3ccccc32)c(C)c1	0.16µM	n	n	n	n	n
CC(C)(C)n1ncc2c(=O)n(Cc3c(Cl)ccc(Cl)c3Cl)cnc21	x	x	x	n	n	n
C=CCOc1ccc(/C=C2\SC(=S)N(NS(=O)(=O)c3ccccc3)C2=O)cc1	u	25µM	n[11.6 µM]	n	u	n
COc1cc2c(NC3CCN(C)CC3)nc(N3CCCN(C)CC3)nc2cc1OCCCCN(C)C	x	x	x	n	u	28.2µM
Cc1cccn2c(=O)c3cc(S(=O)(=O)c4ccccc4)c(=N)n(Cc4ccc(F)cc4)c3nc12	n	n	n	n	n	n
CCCC(NC(=O)Cc1c(C)c2cc3c(C)c(C)oc3c(C)c2oc1=O)C(=O)N[C@@H](Cc1ccccc1)C(=O)O (some centres not stated)	28µM	u	n	u	u	n
Cc1ccc(NC(=O)CCc2nnc3ccc(NCc4ccco4)nn23)cc1F	n	n	n	n	u	n
CCCOc1ccc(C(C)=O)cc1CSCCC#N	n	n	n	n	n	n
CN(C)c1ccc(/C=C/c2ccnc3ccccc23)cc1	x	x	x	n	n	n
COC(=O)c1ccc(-c2ccc(/C=N/N3C(=O)C4C5C=CC(CC5)C4C3=O)o2)cc1 (configuration not stated)	u	n	n	n	n	n
SMILES	POLB inh	POLH inh	WRN inhibitor	Pol kappa inh	POLI inh	FEN1 inhibitor
COc1ccc(S(=O)(=O)N(Cc2ccccc2)c2ccccc2C(=O)Nc2ccccc2C(=O)NCc2ccco2)cc1	89µM	n	n	n	n	n
Nc1ncnc2c1nc(Br)n2C1OC2COP(=O)(O)O[C@@H]2C1O (some centres not stated)	x	x	x	n	x	x
CC[C@H](C)/C=C(C)/C=C/C(=O)Cc1cc(O)c(C)c(O)c1C=O	u	50µM	n[11.6 µM]	n	u	n
Cc1no[n+]([O-])c1COc1cccc(/C=N/Nc2nncn2N)c1	u	n	n[11.6 µM]	n	20µM	n
CC(CCc1ccco1)NC(=O)CCc1nnc2ccc(NCc3ccc(Cl)cc3)nn12 (configuration not stated)	n	n	n[11.6 µM]	79.4µM	25.1µM	n
C=CCn1c(N)c(C(=O)NCc2ccco2)sc1=S	n	n	n	n	n	n
Fc1ccc(Nc2nc(-c3ccoc3)nc3ccccc23)cc1	x	x	x	n	x	x
